# Values joined by “and” are separate entries in the source; they are usually repeats but may differ in a detail not shown here. Equal entries are not always repeated. Hit rate of the full screen: of about 330,000 compounds, about 1,100 (0.33%) were called active. The entries come from a sample that favours actives as a whole. Unmarked numbers belong to inactive results. Rule as the data show it: active = inhibition above about 85%; inactive = the rest.
# Test: growth inhibition of S. aureus RN4220, primary screen, OD600 (AID 1259311);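 also: plate controls were untreated cells for no effect and reference antibiotic for full effect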
# Conditions: OD600, 16 h, stronger effect = higher value
row,Compound,inhibition
1,Cc1cc(C)n(C(=O)CCNC(=O)c2ccccc2Cl)n1,4.12%
2,Cc1cccc(NC(=O)c2ccc([N+](=O)[O-])o2)c1,35.2%
3,Cc1ccc(NC(=O)CN2C(=O)SC(=Cc3cccn3-c3cccc(C(=O)O)c3)C2=O)cc1C,8.73%
4,Cc1c(CN2CCC(CO)(CCOc3ccccc3)CC2)[nH]c2ccc(Cl)cc12,97.5% (active)
5,O=S(=O)([N-]c1nc2ccccc2nc1-[n+]1ccc(Cc2ccccc2)cc1)c1ccc(Br)s1,94.6% (active)
6,CC(=O)c1cccc(NC(=O)C2COc3ccccc3O2)c1 (stereo not given),4.71%
7,c1ccc(C(c2ccccc2)N2CCN(Cc3nnnn3C3CCCCC3)CC2)cc1,-1.54%
8,CCOC(=O)C1(CCOc2ccccc2)CCN(Cc2ccc(C#CCCO)cc2)CC1,5.24%
9,COc1cc(C=NNC(=O)c2cccc([N+](=O)[O-])c2)ccc1O,-1.37%
10,CCN1/C(=C/c2ccc3ccc(C)cc3[n+]2CC)Sc2ccccc21,100% (active)
11,O=C(NN=Cc1c[nH]c2ccccc12)c1ccc(O)c(O)c1,-0.918%
12,CC(=O)Nc1cccc(C(C)=NNc2ccc(S(=O)(=O)Nc3ccccc3C(=O)O)cc2[N+](=O)[O-])c1,-10.1%
13,CC(=O)OCC(=O)C1CCC2C3CCC4CC(O)CC[C@]4(C)C3C(=O)C[C@]12C (stereo not given in full),2.69%
14,N#Cc1ccc(CSc2ncccn2)cc1,3.27%
15,O=S(=O)(NCc1ccccn1)c1ccc(Br)s1,8.79%
16,FC(F)(F)c1cccc(NC(=S)Nc2cccc(Cl)c2)c1,100% (active)
17,COc1ccc(C2=NN(c3nc4ccccc4s3)C(=O)C2)cc1,97.7% (active)
18,CC(C)(C)Cc1nnc(NC(=O)c2cc(-c3ccccc3)nc3ccccc23)s1,-1.74%
19,O=C(Nc1ccc2ccccc2c1)/C(=C/c1cccc(Br)c1)NC(=O)c1ccco1,0.361%
20,S=c1[nH]nc(C2CCCCC2)n1N=C/C=C/c1ccccc1,3.47%

row,Compound,inhibition
1,COc1ccc(CCNC(=O)C(Sc2ccccn2)c2ccccc2)cc1OC (stereo not given),4.13%
2,COCCNC(=O)C1CCCN1S(=O)(=O)c1cccc2cccnc12 (stereo not given),6.77%
3,Cc1ccccc1NC(=O)C(C)ON=Cc1cccc([N+](=O)[O-])c1 (stereo not given),4.13%
4,O=C(CC(=O)NN=Cc1ccc(Cl)cc1Cl)NCc1ccccc1,3.6%
5,COc1ccc(C=Nn2nnnc2N)c(OC)c1,2.12%
6,CCc1ccc(NC(=O)c2ccc(Cn3cc([N+](=O)[O-])cn3)cc2)cc1,18.3%
7,CCOC(=O)C=c1sc(=Cc2c(OCC)ccc3ccccc23)c(=O)n1CC(=O)NCC1CCCO1 (stereo not given),-2.12%
8,COc1ccc(C(=O)Nc2cccc(/C=C(/CCC(=O)O)c3nc4ccccc4s3)c2)cc1,19.7%
9,Cc1ccc(C(=O)NNC(=O)C(C)Oc2ccc3ccccc3c2)o1 (stereo not given),0.442%
10,CN1CCN(CCNC(=O)Nc2ccc([N+](=O)[O-])cc2)CC1,2.31%
11,N#CC1=C(SCc2ccccc2)NC(=O)C(C#N)C12CCCC2 (stereo not given),13.6%
12,COc1ccc2c(c1)OC(O)(C(F)(F)C(F)F)CC2=O (stereo not given),99.2% (active)
13,Cc1ccc(C=NNC(=O)Cc2cccn2C)cc1,1.44%
14,COc1ccc(CN2CCC(=O)N(C(CO)c3ccccc3)CC2)cc1OC (stereo not given),-2.15%
15,CC(C)(C)OC(=O)C1=C(CO)CS[C@@H]2[C@H](NC(=O)Cc3ccccc3)C(=O)N12,99.2% (active)
16,CC(=NN=C(c1ccccc1)c1ccccc1)c1ccco1,7.82%
17,O=C(Nc1nnc(-c2ccccc2)o1)c1cc(-c2cccs2)nc2ccccc12,100% (active)
18,C#CCOCCOCCOCCNc1nc(N2CCN(C(=O)C(CCCCN)n3cc(CCC(=O)O)nn3)CC2)nc(N2CCN(C(=O)C(C(C)O)n3cc(CCCCN)nn3)CC2)n1 (stereo not given),-0.306%
19,CC(Oc1ccc2ccccc2c1)C(=O)NNC(=S)NC(=O)c1ccco1 (stereo not given),92.3% (active)
20,NC1=NCC(Cc2ccc(O)cc2)N1CC1CCCCC1 (stereo not given),4.08% and -3.38%

row,Compound,inhibition
1,Nc1nonc1C(=O)NN=Cc1ccc([N+](=O)[O-])o1,21.6%
2,COc1ccc(C=NNc2ccc([N+](=O)[O-])cc2S(=O)(=O)N2CCN(C)CC2)cc1,-2.66%
3,N#C/C(=C/c1ccc(Cl)cc1)NC(=O)c1ccccc1,-6.37%
4,O=C(c1ccncc1)c1ccc([N+](=O)[O-])cc1,75% (active)
5,CCOC(=O)C1(CCOc2ccccc2)CCN(Cc2cc(OC)cc(OC)c2)CC1,1.85%
6,COc1ccc(/C=C/C(=O)c2cc(Br)ccc(=O)c2O)cc1,94.3% (active)
7,Cc1cc(Cl)ccc1OCCCC(=O)NN=Cc1cccc([N+](=O)[O-])c1,-5.47%
8,Cn1c(NN=Cc2ccccc2)nc2sc3c(c2c1=O)CCC3,6.77%
9,CC(=NNc1cc(C)nc(NCc2ccccc2)n1)c1ccc([N+](=O)[O-])cc1,-7.45%
10,COC(=O)c1cc(OC)ccc1-c1ccc(OC)cc1,-2.37%
11,O=C(c1cccc([N+](=O)[O-])c1)N1CCN(Cc2ccccc2)CC1,2.33%
12,NC(=NOC(=O)C(c1ccccc1)c1ccccc1)c1ccccn1,1.37%
13,C1=CC2CCN(Cc3ccccc3)Cc3cccc(c32)C1 (stereo not given),4.59%
14,Cc1cc(N=Nc2ccc3ccccc3c2)ccc1O,99.9% (active)
15,CCCCCN1CC(O)=C(c2ccccc2)C1=N,7.74%
16,CCn1c(/C=C/c2ccc([N+](=O)[O-])o2)nc2ccccc2c1=O,11.2%
17,Cc1cc(=O)[nH]c(NN=Cc2ccccc2Cl)n1,2.01%
18,O=c1c2ccccc2nc(/C=C/c2ccco2)n1-c1ccccc1O,95.7% (active)
19,CCNc1nc(NCC)nc(NN=Cc2ccc(O)c(OC)c2)n1,4.03%
20,Cc1cc(C(=O)NN=Cc2cc(Cl)cc([N+](=O)[O-])c2O)n[nH]1,7.38%
